Bioassay records as filed in PubChem.
LDHA block = blocks human lactate dehydrogenase A; activity change, % (values are at about 110 or 230 µM); 480,000 tested, 0.15% active; purified LDHA, NADH/diaphorase-resazurin fluorescence; hits give low values; AID 1347041; in the data active = activity change below about -30%; inconclusive = mostly about -25% to -30%;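 note: plate controls were DMSO wells for no effect and wells without enzyme for full effect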
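Resorufin fluorescence (ex540/em590), read at 0 and 20 min after diaphorase/resazurin addition, reports the NADH left after a 5 min room-temperature reaction of 2 nM human LDH5 with 0.06 mM NADH and 0.2 mM pyruvate.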
mIDH1 inhibitor = inhibitors of human mutant IDH1 R132H; 390,000 tested, 0.093% active; Potency, µM (doses to about 76.6 µM), without a hit: top-dose activity change, negative = inhibition, hits mostly inhibitors; IDH1-R132H enzyme, NADPH consumption, diaphorase/resazurin fluorescence; note: potency is the fitted concentration of half-maximal effect; % is set by controls: 0 for no effect and ±100 for the full control effect; nearly all actives have a fitted effect of over 65% in size
Target sequence (O75874 whole entry R132H, stated change not applied): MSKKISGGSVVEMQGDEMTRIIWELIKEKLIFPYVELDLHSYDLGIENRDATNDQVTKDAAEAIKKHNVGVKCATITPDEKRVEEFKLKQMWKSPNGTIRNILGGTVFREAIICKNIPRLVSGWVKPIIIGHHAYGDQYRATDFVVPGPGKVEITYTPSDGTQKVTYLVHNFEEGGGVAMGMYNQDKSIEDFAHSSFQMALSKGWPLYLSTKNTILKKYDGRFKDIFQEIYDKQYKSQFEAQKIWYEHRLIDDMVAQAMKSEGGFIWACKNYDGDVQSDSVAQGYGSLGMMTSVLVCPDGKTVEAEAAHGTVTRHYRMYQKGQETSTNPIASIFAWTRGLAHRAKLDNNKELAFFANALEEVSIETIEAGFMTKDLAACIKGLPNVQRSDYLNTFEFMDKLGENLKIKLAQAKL
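IDH1-R132H (0.5 ug/mL dispensed) in pH 7.5 Tris buffer was preincubated 30 min with compound, then given a substrate mix of 0.016 mM NADPH and 2 mM alpha-KG for 80 min at room temperature; remaining NADPH was read by diaphorase/resazurin fluorescence.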
ATXN2 expr inh = reduces ATXN2 reporter expression in HEK-293 cells | AID 1745845 | 360,000 tested, 0.72% active | Potency, µM (top dose mostly 57 µM), for the others: at the top dose activity change, negative = inhibition, usual class: inhibitors | HEK-293 ATXN2-luciferase reporter, luminescence, 24 h; note: potency is the fitted concentration of half-maximal effect; % is set by controls: 0 for no effect and ±100 for the full control effect; nearly all actives have a fitted effect of over 55% in size
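qHTS (up to 57 uM final) was run with 24 h compound exposure of reporter cells at 37 °C. Each well was multiplexed: SteadyGlo luminescence measured ATXN2-luciferase expression after a fluorogenic Gly-Phe-AFC viability readout (25 uM final).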
HepG2 tox-1 = counter-screen for TGF-b inhibitors: cytotoxicity in HepG2 cells; Potency, µM (top dose mostly 46.1 µM), without a hit: top-dose activity change, negative = cytotoxicity, actives largely listed as cytotoxic; 410,000 tested, 0.76% active; HepG2 CAGA-GFP viability, ATP luminescence, 18 h; AID 588856; note: potency is the fitted concentration of half-maximal effect
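CellTiter-Glo luminescence gave cytotoxicity after 18 hours at 37 degrees C. The cells were HepG2 CAGA-GFP in 1% FBS DMEM, stimulated with 500 pg/mL TGF-beta after compound addition. %Activity was normalised to no-cell wells (complete cell-killing) and DMSO (no toxicity), and curves were fitted and classified.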
ATXN viability = cell viability loss in ATXN counter-screen. Potency, µM (doses to about 56.7 µM), hits mostly cytotoxic. 400,000 tested, 0.49% active. S2 cells (HEK-293 line with an ATXN2-luciferase reporter) viability, CellTiter-Fluor protease fluorescence, 24 h; note: potency is the fitted concentration of half-maximal effect; nearly all actives have a fitted effect of over 40% in size
TGFb inhibitor = blocks TGF-b signaling. HepG2 CAGA-GFP TGF-b/SMAD3 reporter, GFP fluorescence, 18 h; TGF-beta stimulated, 500 pg/mL final. Potency, µM (highest dose often 46.1 µM), without a hit: at the highest dose activity, negative = inhibition, hits mostly inhibitors. 410,000 tested, 1.2% active. AID 588855; note: potency is the fitted concentration of half-maximal effect; % is set by controls: 0 for no effect and ±100 for the full control effect; nearly all actives have a fitted effect of over 65% in size
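Per well, imaged GFP fluorescence of HEPG2 CAGA-GFP cells gives the signal; cells get compound, then TGF-beta (500 pg/mL final), 18 h at 37 degrees C; %Activity versus -TGF-beta and +DMSO controls.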
TGFb confirm = TGF-b pathway inhibition, cherry-pick retest. shares compounds with TGFb inhibitor. HepG2 CAGA-GFP TGF-b reporter, GFP fluorescence, 18 h; cells stimulated with TGF-beta, 500 pg/mL. Potency, µM (doses to about 46.1 µM), without a hit: top-dose activity, negative = inhibition, most hits filed as inhibitors. 1,600 tested, 63% active. AID 720534; note: potency is the fitted concentration of half-maximal effect; % is set by controls: 0 for no effect and ±100 for the full control effect; nearly all actives have a fitted effect of over 65% in size
HepG2 tox-2 = toxic to HepG2 cells in TGF-b counterscreen | shares compounds with TGFb inhibitor | HepG2 CAGA-GFP viability, ATP luminescence, 18 h; cells stimulated with TGF-beta, 500 pg/mL | 1,600 tested, 27% active | Potency, µM (top dose mostly 46.1 µM), for inactives: top-dose activity, negative = cytotoxicity, hits mostly inhibitors; note: potency is the fitted concentration of half-maximal effect; % is set by controls: 0 for no effect and ±100 for the full control effect; nearly all actives have a fitted effect of over 70% in size
TGFb CCL64 inh = TGF-b inhibition, CCL64 orthogonal assay; CCL64 CAGA-GFP reporter, TGF-b stimulated, GFP fluorescence, 18 h; 1,600 tested, 41% active; Potency, µM (top dose mostly 46.1 µM), for inactives: top-dose activity, negative = inhibition, most hits filed as inhibitors; AID 720536; shares compounds with TGFb inhibitor; note: potency is the fitted concentration of half-maximal effect; nearly all actives have a fitted effect of over 65% in size
TGFb COP inh = validation of TGF-b inhibitors in HepG2 COP promoter reporter | shares compounds with TGFb inhibitor | Potency, µM (titrated, usually from 46.1 µM), inactives show at the top dose activity, negative = inhibition, actives largely listed as inhibitors | 1,600 tested, 3% active | AID 720537 | HepG2 COP-GFP TGF-b reporter, GFP fluorescence, 18 h; cells stimulated by added recombinant TGF-beta; note: potency is the fitted concentration of half-maximal effect; nearly all actives have a fitted effect of over 70% in size
Active calls of the source: *; ! = not confirmed by another sample; [ ] = another dose, or the depositor's remark. Hits are enriched below; roughly 2.2% of the tested compounds scored in any of these assays. Unless noted, calls come from the whole dose curve; as a rule, active = well fitted curve in the direction sought with a large enough effect; inconclusive = small, poorly fitted or top-dose-only effect, or another doubt; inactive = no such curve, though single readings can be large; an effect the other way counts as inactive or inconclusive.

Results for Oc1ccc(C2=CCNCC2)cc1O ?
LDHA block: 11.5; ATXN2 expr inh: -9.4%; HepG2 tox-1: -2.5%; ATXN viability: inactive; TGFb inhibitor: -3.0%

How did C[C@H]1O[C@@H](O[C@H]2CC[C@]3(C=O)[C@H]4CC[C@]5(C)[C@H](C6=CC(=O)OC6)CC[C@]5(O)[C@@H]4CC[C@]3(O)C2)C[C@H](O)[C@@H]1O do in these assays?
LDHA block: -1.3

Results for Cc1[nH]nc2ccc(-c3cncc(OC[C@@H](N)Cc4c[nH]c5ccccc45)c3)cc12 ?
LDHA block: -7.3; mIDH1 inhibitor: -0.5%[38.3 µM]; ATXN2 expr inh: 2.24µM*; HepG2 tox-1: -86.6%; TGFb inhibitor: 1µM*; TGFb confirm: 1.64µM*; HepG2 tox-2: 1.3µM*; TGFb CCL64 inh: -103.4%; TGFb COP inh: -53.1%

Results for O=C1CSC(c2ccccc2Br)c2cn[nH]c2N1 (stereo not drawn) ?
LDHA block: 11.4

What do the screens show for `CC(=O)OC[C@]12CCC(C)=C[C@H]1O[C@@H]1[C@H](O)[C@@H](OC(C)=O)[C@@]2(C)[C@]12CO2`?
LDHA block: -3.1; mIDH1 inhibitor: 2.2%; ATXN2 expr inh: -70.7%; HepG2 tox-1: -12.8%; ATXN viability: inactive; TGFb inhibitor: -87.8%; TGFb confirm: 0.0366µM*; HepG2 tox-2: 0.146µM*; TGFb CCL64 inh: 0.0366µM*; TGFb COP inh: -6.9%

Results for CC1=CC2OC3CC4OC(=O)C=CC=CC(C(C)O)OCC(O)C(C)CC(=O)OCC2(CC1O)C4(C)C31CO1 (stereo not drawn) ?
LDHA block: 2.2; mIDH1 inhibitor: -0.1%; ATXN2 expr inh: -68.7%; HepG2 tox-1: 4.3%; ATXN viability: inconclusive; TGFb inhibitor: -106.6%; TGFb confirm: 0.0411µM*; TGFb CCL64 inh: 0.0291µM*; TGFb COP inh: -1.3%

Results for CC(=O)NCCNC(=O)c1cn(Cc2ccccc2)c2ccccc12 ?
LDHA block: -2.1

What do the screens show for `CC1OC(OC2CC(O)C3(CO)C4C(O)CC5(C)C(C6=CC(=O)OC6)CCC5(O)C4CCC3(O)C2)C(O)C(O)C1O` (stereo not drawn)?
LDHA block: -7.3; mIDH1 inhibitor: 0.1%; ATXN2 expr inh: 0.006µM*; HepG2 tox-1: -54.3%; ATXN viability: inconclusive; TGFb inhibitor: 1.12µM*; TGFb confirm: 3.66µM*; HepG2 tox-2: 0.291µM*; TGFb CCL64 inh: 0.206µM*; TGFb COP inh: 36.8%

Results for COc1ccc(-c2nn(-c3ccccc3)cc2C(=O)N2c3ccc(C)cc3C3CN(C)CCC32)cc1 (stereo not drawn) ?
LDHA block: -1.4; mIDH1 inhibitor: 0.8%; ATXN2 expr inh: -26.1%; HepG2 tox-1: -42.0%; ATXN viability: inactive; TGFb inhibitor: 10µM*; TGFb confirm: -6.6%; HepG2 tox-2: -25.3%; TGFb CCL64 inh: inconclusive; TGFb COP inh: 7.8%

What do the screens show for `CC1=CC2OC3CC4OC(=O)C=CC=CC(=O)OCCC(C)C(O)C(=O)OCC2(CC1O)C4(C)C31CO1` (stereo not drawn)?
LDHA block: -7.2; mIDH1 inhibitor: -2.5%; ATXN2 expr inh: inconclusive; HepG2 tox-1: -3.4%; ATXN viability: inconclusive; TGFb inhibitor: -119.2%; TGFb confirm: 0.0116µM*; TGFb CCL64 inh: 0.0046µM*; TGFb COP inh: 9.6%

Results for COc1ccc(CN2Cc3cnnn3-c3ccccc3C2C)cc1 (stereo not drawn) ?
LDHA block: 0.4; mIDH1 inhibitor: 2.3%[38.3 µM]; ATXN2 expr inh: -13.8%; HepG2 tox-1: -17.9%; ATXN viability: inconclusive; TGFb inhibitor: 1.5%

What do the screens show for `CC[C@H]1CN2CCc3cc(OC)c(OC)cc3C2C[C@@H]1C[C@H]1NCCc2cc(OC)c(OC)cc21` (stereo partly drawn)?
LDHA block: 2.4; mIDH1 inhibitor: 1.9%; ATXN2 expr inh: -76.4%; HepG2 tox-1: -19.7%; ATXN viability: inconclusive; TGFb inhibitor: -108.9%; TGFb confirm: 0.0517µM*; HepG2 tox-2: 2.91µM*; TGFb CCL64 inh: 0.0731µM*; TGFb COP inh: 35.5%

How did Cn1cc(C(=O)NP(=O)(N2CCOCC2)N2CCOCC2)c2ccccc21 do in these assays?
LDHA block: 0.0; mIDH1 inhibitor: 7.8%; ATXN2 expr inh: 14.2%; HepG2 tox-1: -26.8%; ATXN viability: inactive; TGFb inhibitor: -21.8%

Results for Cc1nn(Cc2ccccc2)c(C)c1C(=O)NC1CCCc2ccccc21 (stereo not drawn) ?
LDHA block: 0.2; mIDH1 inhibitor: -1.2%; ATXN2 expr inh: -3.0%; HepG2 tox-1: 8.4%; ATXN viability: inactive; TGFb inhibitor: -8.2%

Results for Cc1ccc2c(c1)C1CN(C)CCC1N2C(=O)c1ccco1 (stereo not drawn) ?
LDHA block: 1.2; mIDH1 inhibitor: -2.5%; ATXN2 expr inh: -8.6%; HepG2 tox-1: 1.1%; ATXN viability: inactive; TGFb inhibitor: 0.0%

How did C[C@H]1CCC/C=C/[C@@H]2C[C@H](O)C[C@H]2[C@H](O)/C=C/C(=O)O1 do in these assays?
LDHA block: -13.6; mIDH1 inhibitor: 28.0%; ATXN2 expr inh: inconclusive; HepG2 tox-1: -31.8%; ATXN viability: inactive; TGFb inhibitor: 0.126µM*!; TGFb confirm: 0.116µM*; HepG2 tox-2: inconclusive; TGFb CCL64 inh: inconclusive; TGFb COP inh: 63.9%
